In the library only some 9.9% were active in any assay of this set; here they are far more common.
KB-3-1 tox: kills parental KB-3-1 adenocarcinoma cells | 1.4% of 400,000 active | KB-3-1 viability, CellTiter-Glo ATP luminescence, 72 h | Potency, µM (top dose mostly 46.1 µM), actives largely listed as cytotoxic; also: potency is read from the fitted curve at half-maximal effect; % is scaled to controls: 0 for no effect and ±100 for the full control effect; nearly all actives have a fitted effect of over 60% in size
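Parental KB-3-1 viability, qHTS format: 72 h compound exposure, 37 °C; CellTiter-Glo; media-only wells and DMSO plates as controls; concentration-effect fits on corrected data.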
MCF10A rereplic: induces DNA re-replication in MCF 10a normal breast cells; MCF 10A DNA re-replication, Hoechst nuclear intensity, 48 h; Potency, µM (titrated, usually from 46.1 µM), without a hit: top-dose activity, positive = re-replication, hits mostly activators; 2.9% of 350,000 active; also: potency is read from the fitted curve at half-maximal effect; % of control where 0% means no effect; nearly all actives have a fitted effect of over 50% in size
KB-V1 cytotox: kills drug-selected multidrug resistant KB-V1 cells; KB-V1 MDR cells viability, CellTiter-Glo, 72 h; Potency, µM (doses to about 46.1 µM), usual class: cytotoxic; 3.4% of 400,000 active; AID 1347076; also: potency is read from the fitted curve at half-maximal effect; % is scaled to controls: 0 for no effect and ±100 for the full control effect; nearly all actives have a fitted effect of over 60% in size
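Cytotoxicity via CellTiter-Glo luminescence after 72 h compound exposure at 37 degrees C. Cells: drug-selected KB-V1 line, DMEM phenol-red free plus 10% FBS. Compounds tested at multiple concentrations; normalized data fitted to concentration-effect curves.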
IL1B secr inh: inhibitors of inflammasome signaling (IL-1 beta secretion); THP-1 LPS/ATP IL-1B secretion, AlphaLISA, 16 h; active compounds read low; activity change, % at 57.5 µM; 4.7% of 360,000 active; AID 743279; in the data active = activity change below about -50%; inconclusive = mostly about -30% to -49%; also: % is scaled to controls: 0 for no effect and ±100 for the full control effect
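Secreted IL-1B measured by AlphaLISA bead assay after 16 h compound exposure of THP-1 cells; compounds (final up to 57.5 uM) added 1 h before LPS (250 ng/mL) and ATP (1.25 mM) stimulation; lower signal means less secretion.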
SW480 rerep: induces DNA re-replication in SW480 colon adenocarcinoma cells; SW480 DNA re-replication, Hoechst DNA content imaging, 48 h; Potency, µM (top dose mostly 46.1 µM), for the others: top-dose re-replication activation, hits mostly activators; 1.8% of 340,000 active; AID 624297; also: potency is read from the fitted curve at half-maximal effect; % of control where 0% means no effect; nearly all actives have a fitted effect of over 55% in size
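Image-based read-out: total Hoechst fluorescence of nuclei (405 nm excitation, 500-530 nm emission), with hits raising the fraction of high-intensity nuclei. SW480 colon cells incubated 48 hr with compounds at 37 C.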
* = called active by the depositor; i = inactive; ? = inconclusive; · = no result shown; [ ] = another dose, or the depositor's remark. Unless noted, calls follow the shape of the dose curve; as a rule, active = well fitted curve in the direction sought with a large enough effect; inconclusive = small, poorly fitted or top-dose-only effect, or another doubt; inactive = no such curve, though single readings can be large; an effect the other way counts as inactive or inconclusive.

SMILES | KB-3-1 tox | MCF10A rereplic | KB-V1 cytotox | IL1B secr inh | SW480 rerep
C=CC1=C(C(=O)O)N2C(=O)[C@@H](NC(=O)C(N=O)c3csc(N)n3)[C@H]2SC1 (stereo partly specified) | · | -5% | · | · | -1%
CCC(CC)NC(=O)c1cc2c(C)nn(Cc3ccccc3Cl)c2s1 | ? | ? | 15µM* | -19 | ?
CC(=O)Nc1cccc(N/C(N)=N/c2nc(C)cc(C)n2)c1 | i | 33% | i | 35 | -21%
C[C@H](CO)N1C[C@H](C)[C@@H](CN(C)C(=O)NC2CCCCC2)Oc2c(NS(=O)(=O)c3cn(C)cn3)cccc2C1=O | i | -5% | i | 34 | 0%
CC(=Nc1ccc(Br)cc1)c1sc2ccccc2c1O | i | 13% | i | -30 | 1%
CN(C)C=Nc1ncc2c([nH]c3ccccc32)c1C#N | ? | 29% | 7.3µM* | -27 | 15%
CN(Cc1ccc(Cl)cc1)C(=O)CCl | 16µM* | ? | ? | -103* | ?
O=C(/C=C/c1ccc(Cl)cc1Cl)Nc1cccc(S(=O)(=O)NC2=NCCC2)c1 | ? | -24% | i | ? | -48%
CC(C)(C)OC(=O)NCCc1nnc(S(=O)(=O)Cc2ccc(Cl)cc2Cl)o1 | i | 7.3µM* | i | -118* | ?
CCCOc1ccc(CSc2nc3ccccc3[nH]2)cc1 | i | 28% | ? | -56* | -3%
CC(C)OC(=O)C(NC(=O)c1ccccc1)=C1CCCCC1 | i | 13% | 21µM* | -7 | -1%
Cc1cccc(N2CCN(C(=O)c3ccc4nc(-c5ccco5)c(-c5ccco5)nc4c3)CC2C)c1 (stereo unspecified) | ? | 12µM* | i | ? | ?
CN(C)CCNC(=O)c1ccc(Cl)s1 | i | 16% | i | 2 | 0%
COc1ccc(CCNC(=O)c2ccc3nc(N4CCCCC4)sc3c2)cc1OC | i | 18% | 18µM* | 32 | -5%
Cc1cc(C=NCCCO)c(C)n1-c1cc(Cl)ccc1Cl | i | -7% | i | -9 | 0%
CC(Nc1cccc2ccccc12)C(=O)N/N=C/c1ccccn1 (stereo unspecified) | i | -4% | ? | 49 | ?
Cc1cc(C(=O)N/N=C/c2c3ccccc3cc3ccccc23)n[nH]1 | ? | 21µM* | 18µM* | 17 | ?
Oc1ccc(C[C@H]2CNC(=S)N2CC2CCCN2C[C@H](Cc2ccc(O)cc2)N2C[C@H](Cc3ccccc3)N(CC3CCCCC3)C2=S)cc1 (stereo partly specified) | i | ? | i | -72* | 9%
O=C(N/N=C/c1cc([N+](=O)[O-])ccc1O)NC12CC3CC(CC(C3)C1)C2 | i | ? | i | 27 | ·
COc1ccc2c(c1OC)C(=O)N1c3ccccc3C(=O)N(Cc3ccco3)C21 (stereo unspecified) | i | · | ? | · | ·
Cc1cccc(NC(=S)N=Nc2c(O)[nH]c3ccccc23)c1 | i | 6.5µM* | i | 15 | ?
O=C(O)c1cc(S(=O)(=O)Nc2ccc3cn[nH]c3c2)ccc1O | i | 3% | i | 56 | -12%
Cc1ccc(C(=O)N2[C@@H]3CN(C)C(=O)[C@@]2(Cc2ccccc2)[C@H]2C(=O)N(Cc4ccccc4)C(=O)[C@@H]32)cc1 | i | 3% | i | -9 | 2%
Cc1nn(Cc2ccc(F)cc2)c(C)c1NC(=O)c1nn(C)cc1Cl | i | -1% | 9.2µM* | 1 | 1%
O=c1cc(O)c2sc(Nc3ccc(Cl)c(F)c3)nc2[nH]1 | 13µM* | 18% | i | 22 | ?
SMILES | KB-3-1 tox | MCF10A rereplic | KB-V1 cytotox | IL1B secr inh | SW480 rerep
COc1ccc([N+](=O)[O-])cc1NC(=O)Cc1ccc(Cl)cc1 | i | 11% | i | -4 | -1%
O=c1oc(C2(O)CCCCC2)cc2ccc(-c3ccc4[nH]ccc4c3)cc12 | 0.82µM* | ? | ? | 21 | 23%
Cc1oc2c(c1C(=O)c1ccc(Cl)cc1)C(=O)C(=O)c1ccccc1-2 | ? | 7.3µM* | 16µM* | 4 | -4%
O=C(Nc1ccc(F)cc1F)c1sccc1SCc1cccc(C(F)(F)F)c1 | i | 24% | 16µM* | -27 | -4%
CCOc1ccc(NS(=O)(=O)c2ccc3c(c2)NC(=O)CCS3)cc1 | i | · | ? | · | ·
CC(=O)Oc1cc2c(cc1Cl)C(c1cccs1)CC1(CC(C)(C)NC(=S)N1)O2 (stereo unspecified) | ? | -4% | i | 24 | 26%
O=C(Nc1ccccc1)Nc1nc(-c2ccc(F)cc2)cs1 | i | 5% | i | -7 | 2%
COc1cc(NC(=O)Cc2nn(C)c(=O)c3ccccc23)cc(OC)c1OC | i | 6% | 15µM* | 29 | -8%
Brc1ccc2ncnc(Nc3cccc4ccccc34)c2c1 | i | 1% | i | -80* | 12%
O=C(CSC1=Nc2ccccc2N=C(c2ccc(F)cc2)C1)NCc1ccccc1 | i | · | i | · | ·
C=C1CCN(c2ccc(C(=O)NCc3ccc(OC)cc3)cc2[N+](=O)[O-])CC1 | i | 3% | i | -75* | 25%
Cc1ccc(N2C(=O)C(CC(=O)Nc3ccc(F)cc3)N(Cc3ccc4c(c3)OCO4)C2=O)cc1 (stereo unspecified) | i | · | i | · | ·
CC1=CC(C)(C)N(C(=O)c2ccccc2)c2ccc(C)cc21 | i | 20% | i | 38 | 23%
COc1ccc(C)cc1Cn1nnc2ccccc21 | i | 11% | i | 34 | 12%[9.22 µM]
CCC12CN3CC(C)(CN(C1)C3c1c[nH]c3ccc(OC)cc13)C2=O (stereo unspecified) | i | · | ? | · | ·
O=C(CCl)NC(Cc1ccccc1)c1ccccc1 (stereo unspecified) | ? | ? | ? | -95* | 16µM*
COC(=O)Cc1nnc(SCC(=O)Nc2ccccc2)c2ccccc12 | i | ? | i | -63* | 21%
COc1ccc(OC)c(NC(=O)CS(=O)(=O)Cc2ccccc2)c1 | i | 1% | i | 1 | 2%
O=C(CCc1nc2ccccc2[nH]1)Nc1ccc(F)cc1 | i | 0% | 12µM* | -2 | -6%
Cc1ncc(COC(=O)C(C)C)c2cc(C(=O)Nc3ccccc3C(F)(F)F)c(=O)oc12 | i | · | i | · | ·
c1ccc(Cn2nnnc2C(c2cccs2)N2CCCCCC2)cc1 (stereo unspecified) | i | -3% | 16µM* | -14 | -5%
Nc1ccc(N2CCN(c3cccc(Cl)c3)CC2)cc1 | ? | 15% | 21µM* | ? | 17%
Cc1ccc(SCc2nc(-c3ccc(C(=O)NCc4ccc(Cl)cc4)cc3)oc2C)cc1 | i | · | i | · | ·
N#Cc1cn(CCOc2ccc(F)cc2)c2ccccc12 | ? | ? | i | -11 | 0%
N#Cc1ccc(CSc2nc3c(c(=O)[nH]2)CCC3)cc1 | i | · | i | · | ·

Screening results deposited in PubChem BioAssay by National Center for Advancing Translational Sciences (NCATS).
